Values joined by “and” are separate entries in the source; they are usually repeats but may differ in a detail not shown here. Identical values can stand only once. The campaign covered roughly 360,000 compounds. About 2,100 (0.58%) were called active. The sample as a whole holds a higher share of actives than the screen did. Unmarked numbers belong to inactive results.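 How the source made its calls: active means inhibition at 20 µM, scaled to each plate's controls, above about 33% (limit read from the data); inactive means the rest.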

For this assay, the target named is 26S proteasome non-ATPase regulatory subunit 14 (Homo sapiens) (UniProt O00487). The assay can be described thus: Rpn11 (PSMD14) deubiquitinase inhibitors, primary screen, biochemical, fluorescence polarization, uHTS (AID 588493). The conditions noted are these: human 26S proteasome, Ub4-pepOG fluorescence polarization; at 20 µM; active compounds read high; 20S core pre-blocked with epoxomicin.
26S proteasome non-ATPase regulatory subunit 14 (Homo sapiens), sequence (O00487 whole entry, looked up): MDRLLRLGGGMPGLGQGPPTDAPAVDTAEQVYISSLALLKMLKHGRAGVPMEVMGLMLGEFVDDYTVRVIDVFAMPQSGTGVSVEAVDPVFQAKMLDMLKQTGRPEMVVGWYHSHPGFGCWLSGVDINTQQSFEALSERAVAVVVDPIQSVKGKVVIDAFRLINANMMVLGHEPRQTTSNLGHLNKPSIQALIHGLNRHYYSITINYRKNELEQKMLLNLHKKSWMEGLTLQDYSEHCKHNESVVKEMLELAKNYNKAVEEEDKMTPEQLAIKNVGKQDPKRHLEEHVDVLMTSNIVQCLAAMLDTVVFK
By inhibition is commonly meant the change of the read-out against control, counted positive when it falls. In the case of `COc1cccc(CNC(=O)c2nnn(CC(=O)Nc3cc(C)ccc3C)c2N)c1`, the inhibition was -0.5%.

As to `Cc1ccc(NC(=O)c2c(NC(=O)CCC(=O)O)sc3c2CCCCC3)cc1`, the inhibition was 40.1% (active).

On to `O=C1CSC(=S)N1/N=C/c1ccc(O)c([N+](=O)[O-])c1`, for which the inhibition is 48.1% (active).

For `CC1Cc2ccccc2N1S(=O)(=O)c1cccc(C(=O)NCC(c2ccco2)N2CCCC2)c1` (stereo unspecified), the inhibition is 5.2%.

With `CCN(CC(=O)NCc1cccs1)S(=O)(=O)c1ccc(NC(C)=O)cc1`, the inhibition was -1.7%.

As to `O=C(Nc1ccc(N2CCCC2=O)cc1)c1cncc(Br)c1`, the inhibition was -4.8%.

Take `COC(=O)Cc1csc(/N=C/c2c(O)n(-c3cccc(C(F)(F)F)c3)c(=O)c3ccccc23)n1`: the inhibition was 33.4%.

Consider `Cc1cccc(NC(=O)CSc2nnc(CCNC(=O)OC(C)(C)C)o2)c1C`, for which the inhibition was -2.3%.

On to `Cc1ccccc1CSCC(=O)NC(=O)NC(C)(C)C`, for which the inhibition is 4.3%.

In the case of `CCOc1ccc(N/C(N)=N/c2nc(C)c(C)c(=O)[nH]2)cc1`, the inhibition is -8.8%.

`Cc1ccc(/C=N/NC(=O)CSc2nc3ccccc3o2)cc1`: the inhibition was 1%.

In the case of `Cc1ccc(S(=O)(=O)N2[C@@H](c3ccc(Br)cc3)C(C(=O)O)=C[C@H]2CC2CCCC2)cc1`, the inhibition is 14.1%.

As for `CCCNC(=O)CCn1nc(-c2ccccc2)c2ccccc2c1=O`, the inhibition is -1.2%.

Turning to `C=CC1=C(C(=O)O)N2C(=O)[C@@H](NC(=O)/C(=N\OCC(=O)O)c3csc(N)n3)[C@H]2SC1`, the inhibition was -0.3%.

As for `CC(=O)c1sc(N)nc1C`, the inhibition is -7.7% and -13.1%.

Take `Cc1ccc(Cc2c(-c3ccco3)nc3ccc(Cl)cn23)cc1`: the inhibition is 18.2%.

For `COc1ccc(CC(N)c2csc(NC(=O)Nc3ccc(C(C)C)cc3)n2)cc1` (stereo unspecified), the inhibition was 2.4%.

Turning to `CN(C)S(=O)(=O)c1ccc(C(=O)NCC2(N3CCOCC3)CCCCC2)cc1`, the inhibition is 2.6%.

For the molecule `Cc1ccc(N=Cc2c(O)cc(C)oc2=O)c(C)c1`, the inhibition is 40.7% (active).

`CC(=O)Nc1c2c(nn1-c1ccc(C)cc1C)CS(=O)C2` (stereo unspecified): the inhibition is 1.3%.

`CNC(=O)NCCN1CCCC1=O`: the inhibition is -0.3%.

For the molecule `O=C(CN1CCCC1)Nc1sc2c(c1C(=O)Nc1ccccc1)CCCC2`, the inhibition was -13.4%.

Turning to `COC(=O)c1ccc(C(=O)OC)c(NC(=S)N2CCN(c3ccc(F)cc3)CC2)c1`, the inhibition was -2.6%.

On to `CCN(CC)CCn1c2c(c(SCC(=O)Nc3ccc(C(C)C)cc3)nc1=O)CCC2`, for which the inhibition was 0.3%.

For `O=C(CSc1cccc2cccnc12)N/N=C/c1cccnc1`, the inhibition was 71.4% (active).

Turning to `COc1cc(OC)cc(C(=O)NCCCn2ccnc2)c1`, the inhibition was 0.7%.

`O=C(Nc1cccc(C(=O)O)c1)/C(=C\c1ccccc1)NC(=O)c1ccc(Br)o1`: the inhibition is 1.3%.

On to `Cc1cc2nc(-c3ccco3)c(Cc3cccc(F)c3)n2c(C)c1Br`, for which the inhibition is 11.6%.

Turning to `Cc1cc(N)n2nc(-c3ccc(C(C)(C)C)cc3)cc2n1`, the inhibition is 8.7%.

Consider `CC(C)(C)NC(=O)CSc1nnc(NC(=O)CCc2ccccc2)s1`, for which the inhibition was 2.2%.

`COc1cccc(Nc2nnc(SCC(=O)N3CC(=O)Nc4ccccc43)s2)c1`: the inhibition is 0.5%.

Take `COc1ccc2[nH]c(=O)c(CNc3ccc(C)c(C)c3)cc2c1`: the inhibition was -2.9%.

For the molecule `O=C(NCc1ccccn1)C1CCN(S(=O)(=O)c2ccc(Br)cc2)CC1`, the inhibition is -11.1%.

As for `CC(C)(C)NC(=O)CSC(=Nc1ccccc1F)NC#N`, the inhibition was 45.6% (active).

In the case of `COc1ccc(CCNC(=O)COc2cc(C)cc3oc(=O)c(C)c(C)c23)cc1OC`, the inhibition is 0%.

Regarding `CCCC1C(c2ccccc2)C(C#N)(C#N)C2(C#N)CC1(N)NC2=O` (stereo unspecified), the inhibition was 3%.

With `CCCCCOc1ccc(/C=C/C(=O)NCCc2nc3ccccc3[nH]2)cc1OC`, the inhibition is -4.2%.

With `COC(=O)c1c(CCl)noc1C(=O)NC(C)C`, the inhibition is -0.8%.

For the molecule `Cc1ccc2[nH]c(C(=O)O)c(NC(=O)c3ccccc3[N+](=O)[O-])c2c1`, the inhibition is 3.4%.

On to `Cc1ccc2c(c1)N(CC(=O)N1CCOCC1)C(=O)CO2`, for which the inhibition is -3.1%.

As to `O=C(COc1cccc(F)c1)Oc1ccc(C(=O)c2ccccc2)cc1`, the inhibition is 43% (active).

As for `Cc1ccc2[nH]c(=O)c(COC(=O)c3ccccn3)cc2c1`, the inhibition is -5.9%.

For `CC(C)(C)NC(=O)NC(=O)CN1CCC(Cc2ccccc2)CC1`, the inhibition was 2.6%.

Turning to `Cc1cccc(OCCCC(=O)Nc2ccc(S(=O)(=O)N3CCCC3)cc2)c1`, the inhibition was -2.1%.

Turning to `CN(C)CCOC1c2ccccc2-c2ccccc21`, the inhibition is 95.3% (active).

For the molecule `CCOc1ccc2oc(C(=O)N(CC)CC(=O)Nc3ccc(NC(C)=O)cc3)c(C)c2c1`, the inhibition is 8.2%.

For `O=C(COC(=O)COc1cccc(F)c1)NCC1CCCCC1`, the inhibition was -7.3%.

With `COc1cc(CO)ccc1OCC(=O)Nc1cccc2ccccc12`, the inhibition is 1.6%.

Take `Cc1ccc(Cl)cc1NC(=O)COC(=O)C1CCCCC1`: the inhibition is -8.8%.

As for `CC(C)NC(=O)NC(=O)COC(=O)c1ccc(NC(=O)CC#N)cc1`, the inhibition was -1.1%.

Turning to `Cc1ccc(Nc2ccccc2N)cc1`, the inhibition was 53% (active).

As for `COc1ccc(/C=C(\C#N)C(=O)NCCCn2ccnc2)cc1`, the inhibition is -1.5%.

As to `COC(=O)c1ccc(CNC(=O)c2ccc3oc(C(C)C)nc3c2)cc1`, the inhibition was -13.2%.

With `CN(C)CCOc1cccc(Br)c1`, the inhibition was -7.4%.

`CC(C)(C)c1ccc(C(=O)NCc2ccco2)cc1`: the inhibition is 0.7%.

Turning to `CC(C)=CCN1CCN(CCCc2ccccc2)CC1CCO` (stereo unspecified), the inhibition was -5%.

With `COc1ccc2c(c1)c(=Cc1ccc(N(C)C)cc1)c1cc(-c3ccccc3)[n+](C)n12`, the inhibition was 59.4% (active).

As for `Cc1oc2c(C)c3oc(=O)c(CC(=O)N[C@@H](CC(C)C)C(=O)N[C@@H](Cc4ccccc4)C(=O)O)c(C)c3cc2c1C`, the inhibition is 71.8% (active).

For `O=C(NNc1c2ccccc2nc2ccccc12)c1cc2ccccc2cc1O`, the inhibition is -5.5%.

On to `COc1ccc(C(CC(=O)Nc2ccc(C)cc2)NC(=O)C(F)(F)F)cc1` (stereo unspecified), for which the inhibition was -7.5%.

Take `Cc1ccc(NC(=O)CN2CCc3ccccc3C2)cc1C`: the inhibition was 7.2%.

Turning to `CCCCCCSc1ccc([C@@H]2[C@H]3C(=O)N(CC)C(=O)[C@H]3[C@]3(C(=O)OC)CCCCN23)cc1`, the inhibition is 40.3% (active).

Regarding `CSC1=N/C(=C\C=C\c2cccs2)C(=O)S1`, the inhibition was 41.3% (active).

For `CCC(=O)N1CCc2cc(S(=O)(=O)NC(C(=O)N3CCc4ccccc4C3)C(C)C)ccc21` (stereo unspecified), the inhibition is 1.1%.

As for `O=C(OCc1cc(Cl)ccc1OC(F)F)c1cccnc1`, the inhibition was 9.5%.

For `CC1CCC2(CC1)NC(=O)N(CC(=O)NCc1ccco1)C2=O` (stereo unspecified), the inhibition is 7.9%.

With `CCOc1ccc(-n2c(O)c(/C=N/Nc3nnc(C)c(=O)[nH]3)c3ccccc3c2=O)cc1`, the inhibition was 36.2% (active).

Regarding `Cc1ccsc1/C=C1\SC(N2CCOCC2)=NC1=O`, the inhibition was -7.5%.

Turning to `O=C(Nc1cc(Br)ccc1F)c1nc[nH]c1C(=O)NCc1ccccc1`, the inhibition is -6.2%.

Regarding `CC(C)=C(NC(=O)c1ccco1)C(=O)NCCc1nc2ccccc2[nH]1`, the inhibition is -7.6%.

For the molecule `CC(=O)Nc1ccccc1Sc1ccc2c3c(cccc13)C(=O)N(c1ccc(C)cc1)C2=O`, the inhibition is 48.3% (active).

`CN(Cc1ccccc1F)c1cc2c(c3c1ccn3C)C1CCC2O1` (stereo unspecified): the inhibition is 7.9%.

For `Cc1cc(OCC(=O)NCC(O)c2ccccc2)c2c(C)c(C)c(=O)oc2c1` (stereo unspecified), the inhibition is -2.1%.

As for `CCOC(=O)N1CCC(NC(=O)C(NS(=O)(=O)c2ccc3c(c2)CCN3C(=O)CC)C(C)C)CC1` (stereo unspecified), the inhibition was 46.5% (active).

For the molecule `CCOc1ccc(-c2nc(C)sc2CC(=O)O)cc1`, the inhibition is -1.6%.

On to `C/C(=N/NS(=O)(=O)c1ccccc1)c1ccc(NC(=O)C(F)(F)F)cc1`, for which the inhibition is -2%.

These data come from PubChem BioAssay AID588493 (Sanford-Burnham Center for Chemical Genomics, 2011).
